In PubChem BioAssay (EPA / NIEHS):
Active and inactive are the calls of the source. How the source made its calls: active means hit-call score of the fitted dose curve at least 0.9, where 1 is the maximum; inactive means score below 0.9.

Tests used:
[1] = molecular target: CCAAT/enhancer-binding protein beta (Homo sapiens) (UniProt P17676); assay: ATG_C_EBP_CIS: Attagene CIS-FACTORIAL HepG2 Assay for human CCAAT/Enhancer Binding Protein (C/EBP) beta (AID 2282927); settings: HepG2 Attagene cis-factorial transcription factor reporter; actives raise or lower the signal
Summary of the method: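 HepG2, transient MRTU transfection, 24 h treatment. RT-PCR plus CE fluorescence; DMSO negative control, bidirectional fit.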

[2] = ATG_CMV_CIS: Attagene CIS-FACTORIAL HepG2 Assay for human CMV (Internal Marker) (AID 2282928); settings: HepG2 CMV promoter reporter, transcription factor profiling; actives raise or lower the signal;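 further: endpoint acts as a background internal control marker rather than a target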
Summary of the method: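 After transient transfection of HepG2 with reporter transcription units driven by cis-regulatory promoters, cells receive test chemical for 24 h. Labeled reporter amplicons, digested with HpaI, are sized and quantified by capillary electrophoresis against DMSO.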

[3] = ATG_AP_2_CIS: Attagene CIS-FACTORIAL HepG2 Assay for human Activator Protein 2 (AP-2) (AID 2282932); settings: HepG2 AP-2 cis-reporter, Attagene transcription factor profiling; actives raise or lower the signal
Summary of the method: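 Multiplexed mRNA reporter assay in HepG2: cis-regulated units report endogenous factor activity after 24 h treatment. Fluorescence from capillary electrophoresis of RT-PCR products gives the signal, with DMSO as baseline.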

[4] = ATG_BRE_CIS: Attagene CIS-FACTORIAL HepG2 Assay for human Bone Morphogenetic Protein (BMP) Response Element (BRE) (AID 2282933); settings: HepG2 BMP response element reporter, Attagene transcription factor profiling; actives raise or lower the signal
Summary of the method: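 A HepG2 multiplex reporter system measured inducible reporter mRNA 24 h post-dosing. Detection: RT-PCR, 6-FAM primer extension, HpaI digestion, capillary electrophoresis. Activity fitted bidirectionally relative to DMSO.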

[5] = molecular target: Transcription factor E2F1 (Homo sapiens) (UniProt Q01094); assay: ATG_E2F_CIS: Attagene CIS-FACTORIAL HepG2 Assay for human E2F Transcription Factor 1 (AID 2282935); settings: HepG2 Attagene cis-reporter, E2F reporter RNA transcripts; actives raise or lower the signal
Summary of the method: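 Measures reporter transcript levels via RT-PCR with capillary electrophoresis detection in HepG2 cells harboring cis-regulated reporter units; 24 h post-dose; bidirectional curve fitting with DMSO as baseline.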

[6] = ATG_E_Box_CIS: Attagene CIS-FACTORIAL HepG2 Assay for human Enhancer Box (E-box) (AID 2282936); settings: HepG2 E-box cis-reporter transcription, actives raise or lower the signal
Summary of the method: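 First, HepG2 cells receive multiple cis-regulated reporter constructs by transient transfection. Next, chemicals are applied for 24 h. Finally, reporter mRNA is quantified via RT-PCR and capillary electrophoresis, with DMSO as baseline.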

[7] = ATG_M_61_CIS: Attagene CIS-FACTORIAL HepG2 Assay for M61 Transcription Factor (Internal Marker) (AID 2282937); settings: HepG2 Attagene CIS-FACTORIAL M61 internal marker reporter; actives raise or lower the signal
Summary of the method: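 Readout is reporter mRNA by RT-PCR, fluorescent primer extension and capillary electrophoresis, with gain or loss fitted relative to DMSO. Transfected HepG2 cells carrying endogenous-TF-driven cis reporters were exposed to chemicals for 24 hours.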

[8] = ATG_EGR_CIS: Attagene CIS-FACTORIAL HepG2 Assay for human Early Growth Response 1 (EGR1) (AID 2282938); settings: HepG2 Attagene CIS-FACTORIAL EGR reporter mRNA; actives raise or lower the signal
Summary of the method: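 After 24 h compound exposure, RNA from reporter-transfected HepG2 cells was reverse-transcribed, PCR-amplified, fluorescently labelled and resolved by capillary electrophoresis. EGR1 reporter transcript changes, up or down, were fitted against DMSO, reflecting endogenous transcription-factor activity.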

[9] = ATG_M_19_CIS: Attagene CIS-FACTORIAL HepG2 Assay for M19 Transcription Factor (Internal Marker) (AID 2282939); settings: HepG2 Attagene CIS-FACTORIAL M19 internal marker reporter; actives raise or lower the signal
Summary of the method: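 Chemical-treated HepG2 (24 h) with MRTU constructs; reporter transcripts detected by fluorescent RT-PCR fragment analysis on capillary electrophoresis. Internal background marker, DMSO as baseline.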

[10] = ATG_FoxO_CIS: Attagene CIS-FACTORIAL HepG2 Assay for human Forkhead box O (FoxO) (AID 2282943); settings: HepG2 Attagene cis-reporter, FoxO element, mRNA; actives raise or lower the signal
Summary of the method: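 Transfected HepG2 reporter cells exposed to test chemical for 24 h; reporter RNA measured by reverse transcription, PCR and fluorescent capillary electrophoresis; curves fitted for increases and decreases against DMSO.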

[11] = ATG_GATA_CIS: Attagene CIS-FACTORIAL HepG2 Assay for human GATA Binding Protein (AID 2282944); settings: HepG2 GATA cis-element reporter, Attagene multiplex mRNA; actives raise or lower the signal
Summary of the method: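 Transfected cis-reporter HepG2 cells were treated with chemicals for 24 hours. Total RNA was then converted to cDNA, amplified with reporter-specific primers and analysed by fluorescent capillary electrophoresis, using DMSO-treated wells as baseline.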

[12] = ATG_GLI_CIS: Attagene CIS-FACTORIAL HepG2 Assay for human Zinc Finger Protein GLI1 (AID 2282945); settings: HepG2, Attagene cis-factorial reporter mRNA, GLI element; actives raise or lower the signal
Summary of the method: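 Transiently transfected HepG2 cells report endogenous transcription factor activity via cis-element-driven reporter units. After 24 h compound exposure, reporter mRNA was measured by RT-PCR with capillary electrophoresis; bidirectional fitting against DMSO baseline.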

[13] = ATG_ISRE_CIS: Attagene CIS-FACTORIAL HepG2 Assay for human Interferon Regulatory Factor 1 (IRF1) binding to an Interferon-Stimulated Response Element (ISRE) (AID 2282948); settings: HepG2 ISRE cis-reporter (Attagene), mRNA transcription readout; actives raise or lower the signal
Summary of the method: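 Cell-based cis-reporter assay; HepG2; 24 h exposure; reporter mRNA by RT-PCR plus capillary electrophoresis fluorescence; activity in either direction scored relative to DMSO.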

[14] = ATG_M_32_CIS: Attagene CIS-FACTORIAL HepG2 Assay for M32 Transcription Factor (Internal Marker) (AID 2282949); settings: HepG2 Attagene cis-factorial M32 reporter, mRNA; actives raise or lower the signal;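 further: background control marker of the multiplexed CIS panel rather than a real target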
Summary of the method: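 Following 24 h chemical exposure of HepG2 cells transiently expressing cis-promoter reporter constructs, reporter transcript levels were determined by RT-PCR with fluorescent labelling and capillary electrophoresis, then fitted bidirectionally against DMSO.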

[15] = ATG_M_06_CIS: Attagene CIS-FACTORIAL HepG2 Assay for M06 Transcription Factor (Internal Marker) (AID 2282950); settings: HepG2 Attagene CIS-FACTORIAL M06 internal marker reporter; actives raise or lower the signal
Summary of the method: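 Cells (HepG2, transiently carrying cis-driven reporter units) receive chemical for 24 h before RNA isolation. Reporter cDNA is PCR-amplified, FAM-labelled by primer extension, HpaI-digested and sized on a capillary analyser.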

[16] = ATG_MRE_CIS: Attagene CIS-FACTORIAL HepG2 Assay for human Metal Responsive Element (MRE) (AID 2282954); settings: HepG2 MRE cis-reporter transcription, Attagene multiplex; actives raise or lower the signal
Summary of the method: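 Fluorescent reporter fragments separated by capillary electrophoresis give mRNA induction for the MRE unit after 24 h treatment of transfected HepG2 cells. Endogenous transcription-factor activity is read; DMSO serves as negative control and baseline.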

[17] = ATG_PXRE_CIS: Attagene CIS-FACTORIAL HepG2 Assay for human Pregnane X Receptor Element (PXRE) (AID 2282957); settings: HepG2 Attagene CIS-FACTORIAL PXRE reporter, mRNA; actives raise or lower the signal
Summary of the method: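 Cells: HepG2, transiently transfected reporter units under cis promoter control. Exposure: 24 h. Detection: reporter mRNA via RT-PCR/CE fluorescence; bidirectional fitting, DMSO-referenced.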

[18] = ATG_Sox_CIS: Attagene CIS-FACTORIAL HepG2 Assay for human SRY-box transcription factor (SOX) (AID 2282960); settings: HepG2 Attagene cis-factorial SOX reporter, mRNA; actives raise or lower the signal
Summary of the method: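 Reporter transcripts, measured by RT-PCR and capillary electrophoresis of labelled fragments, report endogenous SOX transcription factor activity. Transiently transfected human HepG2 cells receive chemical for 24 h; changes in either direction are fitted relative to DMSO.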

[19] = molecular target: Transcription factor Sp1 (Homo sapiens) (UniProt P08047); assay: ATG_Sp1_CIS: Attagene CIS-FACTORIAL HepG2 Assay for human Specificity Protein 1 (Sp1) (AID 2282961); settings: HepG2 Sp1 cis-reporter transcription, actives raise or lower the signal
Summary of the method: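 Read-out is reporter transcript level, measured by RT-PCR and fluorescent capillary electrophoresis after 24 h chemical treatment. System: transiently transfected HepG2 cells reporting endogenous transcription factor activity; gain or loss fitted against DMSO baseline.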

[20] = ATG_SREBP_CIS: Attagene CIS-FACTORIAL HepG2 Assay for human Sterol Regulatory Element Binding (SREBP) (AID 2282962); settings: HepG2 Attagene cis-factorial SREBP reporter, mRNA; actives raise or lower the signal
Summary of the method: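 mRNA induction of transfected cis-promoter reporters in HepG2 cells, 24 h post-dose. Detection: RT-PCR with 6-FAM-labelled products, HpaI digest, capillary electrophoresis. DMSO served as negative control and baseline.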

Chain of Transcription factor E2F1 (Homo sapiens) (Q01094 whole entry, looked up): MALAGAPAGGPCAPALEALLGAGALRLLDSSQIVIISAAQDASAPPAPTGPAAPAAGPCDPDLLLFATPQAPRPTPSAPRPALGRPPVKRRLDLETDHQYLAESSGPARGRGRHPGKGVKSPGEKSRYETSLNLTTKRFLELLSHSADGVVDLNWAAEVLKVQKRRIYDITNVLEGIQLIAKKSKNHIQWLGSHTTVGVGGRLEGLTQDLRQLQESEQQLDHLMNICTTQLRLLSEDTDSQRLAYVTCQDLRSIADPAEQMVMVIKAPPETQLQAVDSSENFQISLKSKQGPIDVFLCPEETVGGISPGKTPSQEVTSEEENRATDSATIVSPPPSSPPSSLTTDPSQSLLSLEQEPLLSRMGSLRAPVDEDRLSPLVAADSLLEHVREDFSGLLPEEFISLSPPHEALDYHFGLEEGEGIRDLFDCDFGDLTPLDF
Chain of CCAAT/enhancer-binding protein beta (Homo sapiens) (P17676 whole entry, looked up): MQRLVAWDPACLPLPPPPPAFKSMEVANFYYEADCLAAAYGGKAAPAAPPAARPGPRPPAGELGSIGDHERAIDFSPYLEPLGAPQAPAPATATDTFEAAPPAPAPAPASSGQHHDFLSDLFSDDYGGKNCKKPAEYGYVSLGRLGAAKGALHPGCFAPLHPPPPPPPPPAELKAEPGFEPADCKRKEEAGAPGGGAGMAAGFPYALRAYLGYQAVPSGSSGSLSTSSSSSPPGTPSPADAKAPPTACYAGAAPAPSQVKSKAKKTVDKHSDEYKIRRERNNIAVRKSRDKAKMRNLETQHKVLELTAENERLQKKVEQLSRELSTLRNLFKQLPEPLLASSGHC
Chain of Transcription factor Sp1 (Homo sapiens) (P08047 whole entry, looked up): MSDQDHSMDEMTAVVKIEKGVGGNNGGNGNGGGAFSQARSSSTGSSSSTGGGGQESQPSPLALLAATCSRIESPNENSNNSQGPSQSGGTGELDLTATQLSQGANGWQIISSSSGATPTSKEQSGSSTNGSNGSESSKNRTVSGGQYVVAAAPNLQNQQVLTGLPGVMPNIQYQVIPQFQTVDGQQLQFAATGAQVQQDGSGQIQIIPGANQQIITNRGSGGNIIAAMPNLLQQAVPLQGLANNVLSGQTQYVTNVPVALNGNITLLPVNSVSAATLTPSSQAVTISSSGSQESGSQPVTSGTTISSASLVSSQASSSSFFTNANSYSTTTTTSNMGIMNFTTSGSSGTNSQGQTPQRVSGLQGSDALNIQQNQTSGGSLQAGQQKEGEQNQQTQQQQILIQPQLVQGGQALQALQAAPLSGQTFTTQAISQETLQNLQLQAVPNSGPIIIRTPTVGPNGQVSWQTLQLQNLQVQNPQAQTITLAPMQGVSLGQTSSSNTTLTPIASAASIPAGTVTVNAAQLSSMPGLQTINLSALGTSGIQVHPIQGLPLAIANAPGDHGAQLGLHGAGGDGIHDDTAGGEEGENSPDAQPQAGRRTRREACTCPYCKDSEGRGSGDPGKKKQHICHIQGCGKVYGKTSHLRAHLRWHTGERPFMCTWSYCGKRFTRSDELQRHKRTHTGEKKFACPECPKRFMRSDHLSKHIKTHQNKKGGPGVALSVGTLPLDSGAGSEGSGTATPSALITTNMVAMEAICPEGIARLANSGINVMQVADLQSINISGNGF

## Nc1nnc(-c2ccc([N+](=O)[O-])o2)o1
[1]
  outcome: inactive
[2]
  outcome: inactive
[3]
  outcome: inactive
[4]
  outcome: inactive
[5]
  outcome: inactive
[6]
  outcome: inactive
[7]
  outcome: inactive
[8]
  outcome: inactive
[9]
  outcome: inactive
[10]
  outcome: inactive
[11]
  outcome: inactive
[12]
  outcome: inactive
[13]
  outcome: inactive
[14]
  outcome: inactive
[15]
  outcome: inactive
[16]
  outcome: inactive
[17]
  outcome: inactive
[18]
  outcome: inactive
[19]
  outcome: inactive
[20]
  outcome: inactive

## CC/C=C\CC1=C(C)CCC1=O
[1]
  outcome: inactive
[2]
  outcome: inactive
[3]
  outcome: inactive
[4]
  outcome: inactive
[5]
  outcome: inactive
[6]
  outcome: inactive
[7]
  outcome: inactive
[8]
  outcome: inactive
[9]
  outcome: inactive
[10]
  outcome: inactive
[11]
  outcome: inactive
[12]
  outcome: inactive
[13]
  outcome: inactive
[14]
  outcome: inactive
[15]
  outcome: inactive
[16]
  outcome: inactive
[17]
  AC50: 6.38 µM (active)
[18]
  outcome: inactive
[19]
  outcome: inactive
[20]
  outcome: inactive

## CC1=C(CC=O)C(C)(C)CCC1
[1]
  outcome: inactive
[2]
  outcome: inactive
[3]
  outcome: inactive
[4]
  outcome: inactive
[5]
  outcome: inactive
[6]
  outcome: inactive
[7]
  outcome: inactive
[8]
  outcome: inactive
[9]
  outcome: inactive
[10]
  outcome: inactive
[11]
  outcome: inactive
[12]
  outcome: inactive
[13]
  outcome: inactive
[14]
  outcome: inactive
[15]
  outcome: inactive
[16]
  outcome: inactive
[17]
  AC50: 0.734 µM (active)
[18]
  outcome: inactive
[19]
  outcome: inactive
[20]
  outcome: inactive
